PINK1 modulator: changes PINK1 expression; PINK1 immunofluorescence, high-content cytometry, 24 h; Potency, µM (series often up to 76.6 µM), inactives show at the top dose activation (PINK1 increase), actives largely listed as activators; 410,000 compounds, 0.2% hits; active = well fitted activation curve with a large enough effect; inconclusive = small, poorly fitted or top-dose-only effect; cell line not stated here; also: potency is read from the fitted curve at half-maximal effect; % of control where 0% means no effect; nearly all actives have a fitted effect of over 65% in size
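PINK1 protein level read as immunofluorescence by microplate cytometer in a fixed, stained stable cell line after 24 h exposure to five compound concentrations, with CCCP as control.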
S2 tox: viability counter-screen for ATXN expression inhibitors; S2 cells (HEK-293 line with an ATXN2-luciferase reporter) viability, CellTiter-Fluor protease fluorescence, 24 h; Potency, µM (titrated, usually from 56.7 µM), actives largely listed as cytotoxic; 400,000 compounds, 0.49% hits; AID 651635; also: potency is read from the fitted curve at half-maximal effect; nearly all actives have a fitted effect of over 40% in size
ATXN2 expr inh: reduces ATXN2 reporter expression in HEK-293 cells; HEK-293 ATXN2-luciferase reporter, luminescence, 24 h; Potency, µM (doses to about 57 µM), for the others: top-dose activity change, negative = inhibition, usual class: inhibitors; 360,000 compounds, 0.72% hits; also: potency is read from the fitted curve at half-maximal effect; % is scaled to controls: 0 for no effect and ±100 for the full control effect; nearly all actives have a fitted effect of over 55% in size
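ATXN2-luciferase reporter cells (luciferase flanked by upstream and downstream ATXN2 gene portions) were treated 24 h at 37 °C with compounds at up to 57 uM. SteadyGlo luminescence gave expression; GF-AFC fluorescence gave viability.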
IL1B secr inh: inhibitors of inflammasome signaling (IL-1 beta secretion); activity change, % at 57.5 µM; 360,000 compounds, 4.7% hits; THP-1 LPS/ATP IL-1B secretion, AlphaLISA, 16 h; stronger effect = lower value; in the data active = activity change below about -50%; inconclusive = mostly about -30% to -49%; also: % is scaled to controls: 0 for no effect and ±100 for the full control effect
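THP-1 cells pretreated 1 hr with compounds (up to 57.5 uM final), then stimulated with LPS (250 ng/mL final) plus ATP (1.25 mM final); secreted IL-1B measured by AlphaLISA after 16 hr, decreased signal indicating inhibition.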
SW480 rereplic: DNA re-replication induction in SW480 cells | SW480 DNA re-replication, Hoechst DNA content imaging, 48 h | Potency, µM (doses to about 46.1 µM), for the others: top-dose re-replication activation, usual class: activators | 340,000 compounds, 1.8% hits; also: potency is read from the fitted curve at half-maximal effect; % of control where 0% means no effect; nearly all actives have a fitted effect of over 55% in size
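Image-based read-out: total Hoechst fluorescence of nuclei (405 nm excitation, 500-530 nm emission), with hits raising the fraction of high-intensity nuclei. SW480 colon cells incubated 48 hr with compounds at 37 C.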
MCF10A rereplic: inducers of DNA re-replication in MCF 10A breast cells. MCF 10A DNA re-replication, Hoechst nuclear intensity, 48 h. 350,000 compounds, 2.9% hits. Potency, µM (highest dose often 46.1 µM), without a hit: at the top dose activity, positive = re-replication, most hits filed as activators; also: potency is read from the fitted curve at half-maximal effect; % of control where 0% means no effect; nearly all actives have a fitted effect of over 50% in size
The depositor's hits bear a star; i = inactive; ? = inconclusive; · = no result given; ! = not confirmed by another sample; [ ] = dose if it differs, or a comment. Most compounds without a hit are left out; they make up all but 7.1% or so of the library. Unless noted, calls follow the shape of the dose curve; as a rule, active = well fitted curve in the direction sought with a large enough effect; inconclusive = small, poorly fitted or top-dose-only effect, or another doubt; inactive = no such curve, though single readings can be large; an effect the other way counts as inactive or inconclusive.

SMILES | PINK1 modulator | S2 tox | ATXN2 expr inh | IL1B secr inh | SW480 rereplic | MCF10A rereplic
CN[C@H]1C[C@H]2c3[nH]c4ccc(-c5ccc(OC)cc5)cc4c3CCN2C(=O)[C@H]1[C@H](C)O | -3% | ? | 18µM* | ? | · | ·
CCOC(=O)C1=C(NC(=S)NC(=O)c2ccccc2)c2ccccc2CC1(C)CC (centres undefined) | 1% | i | 70% | -56* | 10% | 13µM*
CCCCCN=C(N)N/N=C/c1c[nH]c2ccc(OC)cc12 | -1% | 18µM* | 5.6µM*! | 0 | ? | ?
CCOc1ccc(-c2cnc(NCc3ccc(OC)cc3OC)n2C)cc1 | 0% | i | -22% | · | · | ·
CCn1c(=O)c(C(=O)CN(C)Cc2ccc(F)cc2)c(N)n(Cc2ccccc2)c1=O | 1% | i | -7% | -63* | -1% | 0%
Cc1ccc(-c2cc(C(=O)OCC(=O)c3ccccc3)c3cccc(Cl)c3n2)cc1 | 1% | i | -22% | · | · | ·
Cc1sc2ncnc(SCC(=O)NNC(=O)COc3cccc4ccccc34)c2c1C | 12%[38.3 µM] | ? | ? | 14 | ? | 23µM*
NS(=O)(=O)c1ccc(N=Nc2c(=O)[nH]n3c(=O)c4c([nH]c23)CCCC4)cc1 | -2% | 9.5µM* | -17% | 40 | -5% | -8%
COc1ccc(N2C3=C(CC4=C2CC(C)(C)CC4=O)C(=O)CC(C)(C)C3)cc1 | -3%[38.3 µM] | i | 16µM* | -102* | 17% | -1%
Cc1nc(NC(=O)c2ccccc2)sc1-c1csc(Nc2ccc(C(=O)O)cc2)n1 | -3% | i | 29% | ? | ? | ?
CN(C)c1ccc(NC(=O)CSC2=Nc3ccccc3C3=NC(CC(=O)NCc4ccccc4)C(=O)N23)cc1 (centres undefined) | 1% | · | · | · | · | ·
O=C(c1ccc(F)c(F)c1)N1CCOc2ccc(CN3CCN(CCO)CC3)cc2C1 | 0% | i | · | · | · | ·
CC1CCN(c2c(NCc3ccc(C(=O)N4CCc5ccccc54)cc3)c(=O)c2=O)CC1 | 2% | ? | -26% | 110 | 6.5µM* | 3.7µM*
CCCCNC(=O)c1ccc(Cn2c(=S)[nH]c3c([nH]c4ccc(OC)cc43)c2=O)cc1 | 1% | · | ? | 18 | ? | 16µM*
CCOc1ccc(N(C)c2ccc(/C=C3/SC(=S)NC3=O)cc2)cc1 | 13% | i | 0% | 21 | ? | 4.1µM*
Cc1coc2cc3oc(=O)c(CC(=O)NCc4ccccc4)c(C)c3cc12 | 6% | · | · | · | · | ·
N#CC1=C(N)Oc2cc(N)ccc2C1c1ccc(Cl)cc1 (centres undefined) | 4% | i | -24% | -75* | ? | ?
COc1ccc(/C=C/C(=O)c2ccc3ccccc3c2O)cc1CN1CCOCC1 | 9% | · | -26% | -67* | -2% | 2%
COc1ccc([C@H]2CC(=O)C=C(c3ccc(OC)c(OC)c3)C2)cc1 | 6% | i | 3% | ? | -7% | 9.2µM*
CC(=O)Nc1ccc(NC(=O)CN2C(=O)CC(c3ccco3)Sc3ccccc32)cc1 (centres undefined) | 0% | i | 12% | · | · | ·
Cc1ncc2c(c1CNS(=O)(=O)N(C)C)CCN(C(=O)c1ccc(F)cc1Cl)C2 | 0% | i | · | · | · | ·
CC1CN(CCNC(=O)C2CCCc3c2[nH]c2ccccc32)Cc2ccccc2O1 (centres undefined) | 0% | i | · | · | · | ·
CC(=O)c1ccc(NC(=O)c2cc(-c3ccc(Cl)c(Cl)c3)on2)cc1 | 2% | i | 9% | · | · | ·
O=C(NCc1ccccn1)c1cc(Cl)ccc1OCc1ccccc1 | 1% | i | -6% | -53* | -3% | -1%
COc1ccc(CN2CCC(n3cc(C(=O)N4CCCCC4)nn3)CC2)c(OC)c1 | 0% | i | · | · | · | ·
O=[N+]([O-])c1cc(Cl)c(Cl)c(Cl)c1Cl | 2% | i | -4% | -93* | 25% | 1%
Cc1occc1C(=O)Nc1cccc(-c2nc(CNC(=O)c3cc(-c4ccccc4)n[nH]3)c(C)o2)c1 | 0% | i | · | · | · | ·
CCC(C)c1ccccc1N1CC(C(=O)Nc2cc(S(=O)(=O)N3CCOCC3)ccc2OC)CC1=O (centres undefined) | 1% | i | -4% | 22 | 16µM* | 9%

Compound activity from PubChem.
